Measured values published in PubChem BioAssay AID588852 (The Scripps Research Institute Molecular Screening Center, 2011).
About 4,600 (1.3%) of roughly 360,000 compounds were called active. For the sample, actives were picked, then their nearest neighbours and some compounds at random. Unmarked numbers belong to inactive results.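 How the source made its calls: active means percent inhibition above its own plate's cutoff, namely the mean of that plate's compound wells plus 3 SD; inactive means the rest.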

The compounds below were run against Muscarinic acetylcholine receptor M1 (Homo sapiens) (UniProt P11229) (assay: human M1 muscarinic receptor antagonists, primary screen, CHO-K1 cells, Fluo-8 calcium fluorescence, 1536-well (AID 588852;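 further: peak over basal fluorescence ratio during 140 s after agonist addition; 0% = ACh EC80 plus DMSO and 100% = DMSO alone without agonist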)). Settings: CHO-K1 hM1, Fluo-8 calcium fluorescence, ACh EC80 antagonist; at 3 µM; stronger effect = higher value.
Sequence of Muscarinic acetylcholine receptor M1 (Homo sapiens) (P11229 whole entry, looked up): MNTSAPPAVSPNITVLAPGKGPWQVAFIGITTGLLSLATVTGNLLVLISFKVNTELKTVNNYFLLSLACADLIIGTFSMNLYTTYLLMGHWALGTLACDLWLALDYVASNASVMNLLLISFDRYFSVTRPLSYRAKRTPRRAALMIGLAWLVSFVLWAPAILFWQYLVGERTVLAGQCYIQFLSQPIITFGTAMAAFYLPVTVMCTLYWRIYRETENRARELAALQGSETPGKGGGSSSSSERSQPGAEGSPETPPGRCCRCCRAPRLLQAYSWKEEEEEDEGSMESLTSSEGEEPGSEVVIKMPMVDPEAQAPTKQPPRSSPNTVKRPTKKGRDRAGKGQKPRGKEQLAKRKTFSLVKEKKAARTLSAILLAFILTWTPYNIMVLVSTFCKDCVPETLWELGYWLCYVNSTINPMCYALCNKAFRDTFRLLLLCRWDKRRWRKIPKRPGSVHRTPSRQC

| Structure (SMILES) | inhibition |
| --- | --- |
| CCOC(=O)c1cc(-c2nnc(-c3cc(OC)c(OC)c(OC)c3)o2)c(C)nc1C | -32.2% |
| COc1ccccc1NC(=S)N1CCC(NC(=O)C23CC4CC(CC(C4)C2)C3)CC1 | -7.97% |
| C[C@@H]1CN([C@H](C)CO)C(=O)CCCn2nncc2CO[C@@H]1CN(C)S(=O)(=O)c1cccc(C#N)c1 | -0.77% |
| CC(C)C(=O)Nc1nnc(SCC(=O)N2C(C)CCCC2C)s1 (stereo not given) | -9.39% |
| CN(Cc1ccccc1)C(=O)CSc1nc2ccccc2[nH]1 | -5.93% |
| Cc1ccc(S(=O)(=O)NCC(=O)N(CC(=O)NCC2CCCO2)c2cccc(F)c2)cc1 (stereo not given) | -7.09% |
| C[C@@H](CN1CCC[C@H]1CN1C(N)=NC[C@@H]1Cc1ccccc1)N1C[C@@H](Cc2ccccc2)N(CCCC2CCCC2)C1=N | 93.1% (active) |
| Cc1ccc(CN2CCN(Cc3ccc(OCCO)cc3)CC2CCO)o1 (stereo not given) | -10.3% |
| Cc1c2cnn(CC(=O)NCc3ccccn3)c(=O)c2c(C)n1Cc1ccc(Cl)cc1 | -7.49% |
| COc1ccccc1N1CCN(CCCCOc2ccc(F)cc2)CC1 | 30.4% (active) |
| Cc1cc2nc(-c3ccc(Cl)cc3)c(Cc3cccc(F)c3)n2c(C)c1Br | 0.42% |
| O=C(Cc1ncc(C(F)(F)F)cc1Cl)Nc1cccc(Br)c1 | 0.3% |
| O=C(CS(=O)(=O)c1ccc(C(F)(F)F)cn1)NNC(=O)c1ccccc1 | 11.9% |
| COC(=O)c1ccc(COC(=O)c2cnc(Cl)c(Cl)c2)cc1 | -11.6% |
| CN(CC1CCCN(CCc2cccc(C(F)(F)F)c2)C1)C(=O)c1ccc2nc[nH]c2c1 (stereo not given) | 84.4% (active) |
| CC(C)C1CC2=C(C(=O)OC(C)(C)O2)C(c2ccc(F)cc2)O1 (stereo not given) | -37.3% |
| O=S(=O)(c1cccc(Cn2nnc(-c3ccc(F)cc3)n2)c1)N1CCOCC1 | 27.1% (active) |
| CCc1nc2c(OCc3ccc(Cl)cc3Cl)cccn2c1N(C)C(=O)C(C)C | 2.38% |
| COc1cc(C(=O)NCc2ccc3c(c2)cc(C)n3C)cc(OC)c1OC | -1.03% |
| CC(=O)NC(c1cccs1)c1cc(Br)c2cccnc2c1O (stereo not given) | -13.2% |
| COc1cc(C(C(=O)NC2CCCC2)N(Cc2ccccc2)C(=O)c2snc(C(N)=O)c2N)ccc1O (stereo not given) | 0.09% |
| CSc1ncccc1C(=O)N1CCCC(Nc2ccc(F)c(F)c2)C1 (stereo not given) | -21.9% |
| COc1ccccc1CNC(=O)Cn1c(=O)oc2cc(Cl)ccc21 | -12.3% |
| CCc1nc2c(OCc3ccccc3)cccn2c1N(C)C(=O)c1ccco1 | -4.6% |
| CCc1nc2c(OCc3ccc(F)c(F)c3)cccn2c1N(C)C(=O)c1ccco1 | -7.6% |
| Fc1ccc2[nH]c3c(N4CCSCC4)ncnc3c2c1 | 41.1% (active) |
| CCN(CC)c1ccc(NC(=O)CN2CCN(c3ccccn3)CC2)cc1 | -1.84% |
| Cc1ccc([C@@H]2CC(=O)[C@@H]3CN(S(=O)(=O)c4ccc(C)cc4)[C@H](c4ccccc4F)C[C@@H]3N2S(=O)(=O)c2ccc(Cl)cc2)cc1 | -10% |

| Structure (SMILES) | inhibition |
| --- | --- |
| COc1ccc(OC)c(-c2c(=O)n(OCc3ccccc3Br)c3ccccc3[n+]2[O-])c1 | -8.89% |
| CCOC(=O)c1ccc(NC(=O)Cn2cnc3cc(C)c(C)cc32)cc1 | 37.4% (active) |
| Cc1cccc(CSc2nnc(C)c(=O)n2N)c1 | -6.73% |
| COCc1c(C(=O)N/N=C(\C)c2ccncc2)nnn1-c1nonc1N | -10.9% |
| Cc1cc(OCCCN2CCN(Cc3ccccc3)CC2)ccc1[N+](=O)[O-] | 54.7% (active) |
| COc1ccc(-c2[nH]ncc2CN(C)Cc2cccnc2)c(F)c1 | -0.76% |
| Cc1cc(Nc2cc(N3CCN(C)CC3)nc(Sc3ccc(NC(=O)C4CC4)cc3)n2)n[nH]1 | -2.83% |
| CC(C)CN1CCC1(C)C(=O)Nc1ccc(OC(F)F)cc1 (stereo not given) | 1.99% |
| CCCC1=Nc2cc(C(=O)NCc3ccco3)ccc2Sc2ccccc21 | 13.6% |
| COc1ccc(CN2CCCC(C(=O)N3CCCCC3)C2)cc1 (stereo not given) | 5.19% |
| CCCCCCCCCCOC(=O)Cn1c(COc2cccc(OC)c2)[n+](C)c2ccccc21 | 58.2% (active) |
| O=C(CNC(=O)c1ccccc1Br)NCCSc1ccc(Br)cc1 | -10.6% |
| N#Cc1ccc(OCCN2C(=O)NC3(CCSC3)C2=O)cc1 (stereo not given) | 5.7% |
| CCC(=C/c1sc2ccc3ccccc3c2[n+]1C)/C=C1\Sc2ccc3ccccc3c2N1C | -7.73% |
| O=S1(=O)C[C@@H](N2CCN(CCO)CC2)[C@H](COCc2ccccc2)N1 | 8.79% |
| FC(F)(F)Oc1ccccc1C(c1nnnn1C1CCCCC1)N1CCN(C/C=C/c2ccccc2)CC1 (stereo not given) | -18.7% |
| C[C@H](NC(=O)CC[C@H]1O[C@@H](n2ccc(=O)[nH]c2=O)[C@H](O)[C@@H]1O)c1cccc2ccccc12 | -22.7% |
| CCN(CC)CCn1c2c(c(SCC(=O)Nc3ccc(C(C)C)cc3)nc1=O)CCC2 | 7.72% |
| C[C@@H]1CN([C@@H](C)CO)C(=O)CCCn2nncc2CO[C@H]1CN(C)Cc1ccc(C(F)(F)F)cc1 | -8.15% |
| CC1CC(C)CN(CC(=O)N2c3ccccc3CCc3ccccc32)C1 (stereo not given) | 4.81% |
| N=c1c2c3c(sc2nc2n1CCCCC2)CCCC3 | 89.3% (active) |
| O=C(Nc1c2c(nn1-c1ccccc1)CS(=O)(=O)C2)C1CCCC1 | -10.8% |
| CCNC(=S)N(CCN(CC)CC)Cc1cc2cc3c(cc2[nH]c1=O)OCCO3 | -13% |
| Nc1nc2c(ncn2[C@@H]2O[C@H](CNS(=O)(=O)N3CCc4ccccc4C3)[C@@H](O)[C@H]2O)c(=O)[nH]1 | -4.64% |
| CN1OC[C@@H]2CN(C(=O)c3cccnc3)[C@H](c3ccc(N4CCCCC4)cc3)C[C@@H]21 | -0.12% |
| CC(=O)Nc1ccc(CNc2nc(NCCN(C)C)nc3cc(-c4ccccc4)sc23)cc1 | -17.6% |
| CCCCNC(=O)CSc1nc2ccc(NC(=O)CSc3nnc(COc4ccccc4C)n3C)cc2s1 | -13.4% |
